Screens deposited in PubChem BioAssay by National Center for Advancing Translational Sciences (NCATS).
Shown are actives, neighbours in structure and some others; about 11% of the full set was active somewhere.
AMA1 RON2 block = inhibitors of Plasmodium falciparum AMA1-RON2 interaction. AlphaScreen AMA1-biotinylated RON2 peptide binding. Potency, µM (titrated, usually from 58.2 µM), actives largely listed as inhibitors. 0.2% of 360,000 active. AID 720542; note: nearly all actives have a fitted effect of over 45% in size
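AMA1 (3D7) with his tag at 25 nM final met compounds first, then biotinylated RON2 peptide at 25 nM; detection used donor plus acceptor beads, 10 µg/mL apiece, read by AlphaScreen after 30 min at room temperature.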
Sm TGR block = blocks Schistosoma mansoni thioredoxin glutathione reductase; Q962Y6; purified TGR, DTNB reduction, TNB absorbance 405 nm; Potency, µM (series often up to 114 µM), hits mostly inhibitors; 3% of 360,000 active; AID 485364; note: nearly all actives have a fitted effect of over 60% in size
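Kinetic colorimetric format: TGR-catalysed, NADPH-driven DTNB reduction monitored via TNB absorbance. Enzyme dispensed at 20 nM; compound exposure 15 min at room temperature before reaction start.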
Pf growth 96h = P. falciparum growth inhibition at 96 hours; P. falciparum luciferase reporter growth, 96 h; Potency, µM (series often up to 28.7 µM), most hits filed as inhibitors; 6.9% of 320,000 active; AID 504834
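Erythrocytes infected with luciferase-expressing P. falciparum were dispensed at 2% hematocrit and 0.05% parasitemia (final), then incubated with compounds 96 hours at 37 C in 5% CO2. Luminescence after detection reagent addition reported growth.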
Pf growth 48h = inhibits P. falciparum growth in the first generation, 48 h. Potency, µM (series often up to 28.7 µM), usual class: inhibitors. AID 504832. 5.9% of 310,000 active. P. falciparum luciferase growth in erythrocytes, 48 h
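Luciferase-expressing P. falciparum in infected erythrocytes (2% hematocrit, 0.1% parasitemia final) in RPMI 1640/0.5% Albumax were exposed to compound for 48 hours at 37 C, 5% CO2; growth read as luminescence.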
NS1 function inh = inhibitors of influenza NS1 protein function; 0.4% of 270,000 active; Potency, µM (top dose mostly 46.1 µM); AID 2326; calls by dose curve; note: actives are rising curves; nearly all actives have a fitted effect of over 50% in size
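In this qHTS, NS1 from influenza A is expressed in budding yeast, where it slows growth. Cells are switched from glucose to 2% galactose medium (pH 6.0, -URA), treated with compound, and growth recovery is read at OD600.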
Hits are given with their value; n = inactive; u = inconclusive; x = no result shown; [ ] = remark or other dose. Unless noted, calls come from the whole dose curve; as a rule, active = well fitted curve in the direction sought with a large enough effect; inconclusive = small, poorly fitted or top-dose-only effect, or another doubt; inactive = no such curve, though single readings can be large; an effect the other way counts as inactive or inconclusive.

SMILES	AMA1 RON2 block	Sm TGR block	Pf growth 96h	Pf growth 48h	NS1 function inh
CCOC(=O)C1=C(CC)Nc2ccccc2N=C1NC(=O)c1cc(C)on1	n	n	n	n	x
C#CCOCCOCCOCCNc1nc(N2CCN(C(=O)CCCCCCCCCCNC(=O)[C@H](CCCN=C(N)N)n3cc(C[C@@H](C)CC)nn3)CC2)nc(N2CCN(C(=O)CCCCCCCCCCNC(=O)[C@@H]([C@H](C)CC)n3cc(CCCCCN)nn3)CC2)n1	x	u	8.3µM	3.3µM	x
COc1ccc(CC(=O)NCc2nc3cccnc3n2Cc2ccc(C)cc2)cc1	x	n	x	x	x
CCn1cc(CN2CCCC(C(=O)Nc3cccc(-n4cccn4)c3)C2)c(C)n1 (stereo not given)	n	n	10.4µM	n	n
CCn1ccc2c(OCC(=O)NCc3ccc(C)cc3)cccc2c1=O	x	n	x	x	x
CCOC(=O)c1cc(-c2ccccc2)n(CC(=O)Nc2ccccc2OCC)c1C	x	n	x	x	x
CC(=O)Nc1ccc(-c2csc(NC(=O)c3ccc(C)o3)n2)cc1	n	n	9.3µM	x	n
COC(=O)C1=CN(c2cccc(C)c2)C=C(C(=O)OC)C1c1cc(OC)c(O)c([N+](=O)[O-])c1	u	n	u	8.28µM	n
O=C(Cn1nc(-c2cccc(Cl)c2)ccc1=O)Nc1ccccc1Br	n	n	n	n	n
CC(=O)Nc1ccc(OCC(O)Cn2c(C(C)C)nc3ccccc32)cc1 (stereo not given)	n	x	2.3µM	n	n
CC(=O)c1ccccc1OCCCN1CCCCC1	n	32µM	n	u	n
CCc1cc2c(COC(=O)c3cccc(NS(C)(=O)=O)c3)cc(=O)oc2cc1O	n	n	5.22µM	u	n
COCCCN(CC(=O)Nc1ccc(N2CCOCC2)cc1)S(=O)(=O)c1ccc(Cl)cc1	n	n	n	n	x
COc1ccc(NC(=O)CSC2=Nc3ccccc3C3=NC(CC(=O)NCc4ccco4)C(=O)N23)cc1 (stereo not given)	x	n	x	x	x
Cc1nnc(NC(=O)CSc2ncnc3c2cnn3-c2ccccc2C)s1	n	n	n	n	n
CCN1CCN(CCNC(=O)c2ccc3c(c2)N(Cc2cccc(Cl)c2)C(=O)c2ccccc2S3=O)CC1 (stereo not given)	n	n	u	12µM	n
O=C(Nc1nc(-c2ccccn2)cs1)Nc1ccc(F)cc1F	n	n	1.65µM	1.47µM	n
CCCn1c(SCC(=O)NCc2ccco2)nnc1-c1ccncc1	n	x	n	n	n
CCn1ccc2c(OCC(=O)Nc3ccccc3C)cccc2c1=O	x	n	x	x	x
CCOc1cc(CNCCO)cc(Br)c1OCc1ccccc1	n	n	n	u	n
O=C(Nc1ccc(S(=O)(=O)NC2=NCCCCC2)cc1)c1ccc([N+](=O)[O-])s1	n	n	13.1µM	10.4µM	x
COc1ccc(OC(=O)N(C)C[C@H]2OCc3cn(nn3)CCCC(=O)N([C@H](C)CO)C[C@@H]2C)cc1	n	x	x	x	x
CCCCN(C(=O)Cc1ccc(S(=O)(=O)N2CCOCC2)s1)c1c(N)n(CCCC)c(=O)[nH]c1=O	n	n	n	n	x
COc1ccc(CC(=O)OCCN(C)C)cc1	n	n	n	x	n
Cc1ccc(-c2c(C(=O)N/N=C/c3cccc(Cl)c3)nnn2-c2nonc2N)cc1	n	n	u	0.052µM	n
SMILES	AMA1 RON2 block	Sm TGR block	Pf growth 96h	Pf growth 48h	NS1 function inh
C/C(=N\NC(=O)C1CC1)c1ccc(OC(F)F)cc1	n	n	u	u	n
O=C(N/N=C/c1ccccc1O)c1cccc2ccccc12	n	n	n	12µM	n
Cc1ccc(NC(=O)Cn2c(=O)c3cc(Cl)ccc3n3nncc23)cc1	x	n	x	x	x
C=CCOc1ccc(/C=C/C(=O)OCC(=O)N2CCCc3ccccc32)cc1	n	n	n	u	x
Cc1cc(C)c2nc(NC(=O)C3CSC4(C)CCC(=O)N34)sc2c1 (stereo not given)	n	n	n	n	x
CC(C)S(=O)(=O)N1CCN(c2ccnc3cc(Cl)ccc23)CC1	n	n	9.28µM	5.22µM	n
CCc1ccc(OCC2c3cc(OC)c(OC)cc3CCN2C(=O)Cc2ccc(OC)c(OC)c2)cc1 (stereo not given)	x	n	x	x	x
COc1cc(C(=O)N2CC(=O)Nc3ccc(C)cc3C2c2ccc(F)cc2)cc(OC)c1OC (stereo not given)	x	n	x	x	x
Cc1ccc2cc(CN(Cc3ccco3)S(=O)(=O)c3c(C)ccc4nsnc34)c(=O)[nH]c2c1	n	8.9µM	n	u	n
C#CCOCCOCCOCCNc1nc(N2CCOCC2)nc(N2CCN(C(=O)CCCCCCCCCCNC(=O)[C@H]([C@@H](C)CC)n3cc(CCCCN=C(N)N)nn3)CC2)n1	n	n	0.52µM	0.37µM	x
O=C(C[n+]1ccc(/C=N/O)cc1)NC1CCCCC1	n	n	n	10.4µM	x
COc1cc(-c2nnc(SCCOc3ccc(Cl)cc3)o2)cc(OC)c1OC	x	n	x	x	x
COc1cc(-c2nc(-c3cccc(C)c3)no2)cc(OC)c1OC	n	n	x	n	n
O=[N+]([O-])c1ncccc1Oc1nc(-c2cccnc2)nc2ccccc12	n	n	n	u	x
Oc1cccc2ccc(Nc3ccccn3)nc12	n	n	x	0.37µM	n
CCN(CC)c1ccc(NC(=S)Nc2ccc(F)cc2)cc1	32µM	n	n	u	x
COc1ccc(Nc2oc(-c3ccc(COc4ccc(OC)cc4)o3)nc2C#N)cc1	x	n	x	x	x
COc1ccc(CC(N)c2csc(Nc3ccc(S(C)(=O)=O)cc3)n2)cc1 (stereo not given)	n	x	x	x	x
CCC(=O)N1CCc2cc(Br)cc(S(=O)(=O)CCC(=O)N(C)c3cccc(C)c3)c21	x	u	5.22µM	11.7µM	x
CC1(C)CC(=O)C(Sc2ccccc2C(=O)O)=C(O)C1	n	n	n	n	n
O=C(N/N=C/c1c(O)n(Cc2ccc(F)cc2)c(=O)[nH]c1=O)c1ccccc1O	n	35µM	u	n	u
COCCCN1C(=O)C2C(C(=O)Nc3cc(C)cc(C)c3)C3C=CC2(O3)C1C(=O)NC1CCCCC1 (stereo not given)	n	40µM	u	n	n
COC(=O)CC(c1ccc(F)cc1)n1c(C)ccc1C (stereo not given)	n	u	13.1µM	u	n
Cc1ccccc1CNC(=O)CCSCc1cnn(-c2ccccc2)c1-n1cccc1	x	n	x	x	x
CC[C@@]1(O)C(=O)OCc2c1cc1n(c2=O)Cc2cc3ccccc3nc2-1	x	n	u	u	n
CCCCn1c(=O)[nH]c(=O)c2c1nc(-c1ccc3ccccc3c1)n2CC	n	n	u	n	x
Cc1cccc(-c2c3c(nc4c2c(=O)n(C)c(=O)n4C)-c2ccccc2C3O)c1 (stereo not given)	n	x	x	x	x
